For ten sequences, binding signal results are on record in paper PMC7862700, “An all-to-all approach to the identification of sequence-specific readers for epigenetic DNA modifications on cytosine”.

Assay in all cases: DAPPL (digital affinity profiling via proximity ligation, sequencing); 10 mM Tris-HCl pH 7.5, 50 mM NaCl, 1 mM DTT, 4% glycerol, room temperature, 30 min; GST-TFs on glutathione beads, 16-mer random dsDNA library, 0.1% formaldehyde crosslink after washing; high values mean tight binding
Settings in all cases: protein: recombinant; tags: N-terminal GST; dsDNA, one strand shown

For assay [1], the target named is T1, ERF (Homo sapiens, UniProt P50548 1-548).
T1 sequence: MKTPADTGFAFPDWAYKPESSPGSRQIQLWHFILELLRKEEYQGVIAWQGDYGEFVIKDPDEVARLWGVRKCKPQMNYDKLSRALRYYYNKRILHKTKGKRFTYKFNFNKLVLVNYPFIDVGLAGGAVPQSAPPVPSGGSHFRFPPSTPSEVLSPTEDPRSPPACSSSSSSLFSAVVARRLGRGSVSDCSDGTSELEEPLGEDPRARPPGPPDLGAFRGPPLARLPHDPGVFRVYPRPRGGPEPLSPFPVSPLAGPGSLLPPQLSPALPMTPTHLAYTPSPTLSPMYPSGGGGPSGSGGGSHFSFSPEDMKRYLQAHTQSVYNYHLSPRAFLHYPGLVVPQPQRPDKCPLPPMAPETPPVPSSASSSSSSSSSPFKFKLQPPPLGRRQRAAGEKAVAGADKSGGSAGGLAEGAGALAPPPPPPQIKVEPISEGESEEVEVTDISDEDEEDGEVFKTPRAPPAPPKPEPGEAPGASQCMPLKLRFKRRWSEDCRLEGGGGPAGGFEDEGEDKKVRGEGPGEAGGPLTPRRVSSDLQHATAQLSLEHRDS
The method, boiled down: (§1)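 Beads coated with glutathione captured GST-fused human transcription factors that had been expressed in yeast, and the factors were then given DNA barcodes and pooled with a tag-only sample. The pools were incubated with 200 nmole of a random double-stranded 16-mer DNA library in Tris/NaCl/DTT/glycerol buffer for 30 min at room temperature, washed, crosslinked with 0.1% formaldehyde and proximity-ligated with BsaI/T4 ligase at 37 °C for 1 h. PCR amplification and Illumina NextSeq500 sequencing came last. Binding signal is each hexamer's read frequency for a factor divided by its frequency for the tag-only sample.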

In assay [2] the target is T2, ETV3L (Homo sapiens, UniProt Q6ZN32 1-361).
T2 sequence: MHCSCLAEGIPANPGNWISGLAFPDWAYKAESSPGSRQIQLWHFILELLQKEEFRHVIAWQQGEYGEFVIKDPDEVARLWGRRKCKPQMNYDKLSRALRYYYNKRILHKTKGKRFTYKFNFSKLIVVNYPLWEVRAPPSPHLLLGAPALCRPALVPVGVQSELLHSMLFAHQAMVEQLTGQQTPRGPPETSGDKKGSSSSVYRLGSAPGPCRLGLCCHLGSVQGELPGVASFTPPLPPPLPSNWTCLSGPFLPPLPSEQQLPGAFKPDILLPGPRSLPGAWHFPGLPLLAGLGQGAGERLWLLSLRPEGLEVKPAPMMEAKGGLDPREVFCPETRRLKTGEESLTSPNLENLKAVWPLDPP
The method, boiled down: as §1

Assay [3] addresses T3, ETS2 (Homo sapiens, UniProt P15036 1-469).
T3 sequence: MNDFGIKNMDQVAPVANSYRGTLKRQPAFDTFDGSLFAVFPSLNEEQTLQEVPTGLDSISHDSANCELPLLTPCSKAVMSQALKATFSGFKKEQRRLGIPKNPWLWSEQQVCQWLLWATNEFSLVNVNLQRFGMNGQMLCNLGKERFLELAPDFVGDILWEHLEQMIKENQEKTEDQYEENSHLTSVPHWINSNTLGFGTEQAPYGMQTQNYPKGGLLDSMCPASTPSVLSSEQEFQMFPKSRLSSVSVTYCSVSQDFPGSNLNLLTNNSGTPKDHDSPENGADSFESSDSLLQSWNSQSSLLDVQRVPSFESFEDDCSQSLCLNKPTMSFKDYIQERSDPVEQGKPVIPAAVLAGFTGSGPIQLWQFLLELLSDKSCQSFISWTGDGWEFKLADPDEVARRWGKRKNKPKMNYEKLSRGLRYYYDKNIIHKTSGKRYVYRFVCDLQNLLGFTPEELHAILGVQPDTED
In short, it runs like this:
as §1

Assay [4] deals with T4, SPDEF (Homo sapiens, UniProt O95238 1-335).
T4 sequence: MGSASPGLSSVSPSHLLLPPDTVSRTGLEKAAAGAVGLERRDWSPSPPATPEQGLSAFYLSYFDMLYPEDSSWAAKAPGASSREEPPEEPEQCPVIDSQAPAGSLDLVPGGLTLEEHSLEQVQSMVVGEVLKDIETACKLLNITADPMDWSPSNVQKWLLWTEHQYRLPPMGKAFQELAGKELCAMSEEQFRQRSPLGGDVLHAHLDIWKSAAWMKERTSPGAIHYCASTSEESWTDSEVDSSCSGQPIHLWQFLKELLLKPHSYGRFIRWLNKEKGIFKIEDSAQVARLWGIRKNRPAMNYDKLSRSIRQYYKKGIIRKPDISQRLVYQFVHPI
In short, it runs like this: as §1

The target in assay [5] is T5, ETV7 (Homo sapiens, UniProt Q9Y603 1-341).
T5 sequence: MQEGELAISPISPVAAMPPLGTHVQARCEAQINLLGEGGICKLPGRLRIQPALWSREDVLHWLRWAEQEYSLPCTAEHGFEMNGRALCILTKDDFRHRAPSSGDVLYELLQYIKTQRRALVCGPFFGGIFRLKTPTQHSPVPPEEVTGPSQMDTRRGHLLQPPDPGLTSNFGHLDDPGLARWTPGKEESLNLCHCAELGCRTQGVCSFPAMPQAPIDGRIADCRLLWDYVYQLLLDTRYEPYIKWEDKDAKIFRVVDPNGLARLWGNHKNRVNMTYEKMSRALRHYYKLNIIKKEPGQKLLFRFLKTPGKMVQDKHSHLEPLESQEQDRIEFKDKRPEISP
The method, boiled down: as §1

The target of assay [6] is T6, ELF5 (Homo sapiens, UniProt Q9UKW6-2 1-255).
T6 sequence: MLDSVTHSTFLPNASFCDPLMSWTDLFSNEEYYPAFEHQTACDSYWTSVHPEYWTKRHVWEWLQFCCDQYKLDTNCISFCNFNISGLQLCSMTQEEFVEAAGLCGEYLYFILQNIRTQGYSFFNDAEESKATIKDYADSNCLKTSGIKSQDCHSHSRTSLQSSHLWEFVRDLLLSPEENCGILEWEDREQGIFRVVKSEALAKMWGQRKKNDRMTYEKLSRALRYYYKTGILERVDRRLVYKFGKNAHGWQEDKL
The method, boiled down: as §1

The target of assay [7] is T7, ETV3 (Homo sapiens, UniProt P41162-2 1-143).
T7 sequence: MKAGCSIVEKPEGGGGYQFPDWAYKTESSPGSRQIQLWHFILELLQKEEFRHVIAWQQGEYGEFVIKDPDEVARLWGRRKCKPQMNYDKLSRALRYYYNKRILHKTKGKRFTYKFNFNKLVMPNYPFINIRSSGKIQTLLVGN
The method, boiled down: as §1

Assay [8] deals with ETV6 (Homo sapiens, UniProt P41212 1-452). The method, boiled down: as §1
ETV6, sequence (P41212 whole entry): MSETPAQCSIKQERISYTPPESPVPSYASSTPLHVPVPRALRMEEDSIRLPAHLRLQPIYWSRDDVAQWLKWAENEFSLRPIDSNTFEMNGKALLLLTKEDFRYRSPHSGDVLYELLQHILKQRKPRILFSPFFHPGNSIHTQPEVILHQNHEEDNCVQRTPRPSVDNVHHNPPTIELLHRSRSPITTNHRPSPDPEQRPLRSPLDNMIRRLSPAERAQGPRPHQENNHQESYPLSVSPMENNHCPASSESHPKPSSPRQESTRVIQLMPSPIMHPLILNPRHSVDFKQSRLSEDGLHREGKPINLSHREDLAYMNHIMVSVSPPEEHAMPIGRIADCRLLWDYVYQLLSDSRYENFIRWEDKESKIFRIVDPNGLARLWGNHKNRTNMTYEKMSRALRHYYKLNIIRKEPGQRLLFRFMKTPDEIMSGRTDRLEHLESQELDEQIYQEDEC

Turning to CGTAAC, the binding signal was 1.09 fold enrichment (6-mer frequency, TF over GST control) in assay [1]; 1.08 fold enrichment (6-mer frequency, TF over GST control) in assay [2]; 1.15 fold enrichment (6-mer frequency, TF over GST control) in assay [3]; 1.17 fold enrichment (6-mer frequency, TF over GST control) in assay [4]; 1.07 fold enrichment (6-mer frequency, TF over GST control) in assay [5]; 1.12 fold enrichment (6-mer frequency, TF over GST control) in assay [6]. The binding signal in assay [7] was 1.16 fold enrichment (6-mer frequency, TF over GST control); in assay [8], 1.06 fold enrichment (6-mer frequency, TF over GST control).

On to CCCTGT, for which the binding signal in assay [1] was 1.19 fold enrichment (6-mer frequency, TF over GST control); in assay [2], 1.06 fold enrichment (6-mer frequency, TF over GST control); in assay [3] it was 1.06 fold enrichment (6-mer frequency, TF over GST control); in assay [4] it was 1.02 fold enrichment (6-mer frequency, TF over GST control); in assay [5], 1.03 fold enrichment (6-mer frequency, TF over GST control); in assay [6], 1.08 fold enrichment (6-mer frequency, TF over GST control). Also, the binding signal in assay [8] was 1.06 fold enrichment (6-mer frequency, TF over GST control).

With ACCATC, the binding signal in assay [1] was 1.14 fold enrichment (6-mer frequency, TF over GST control); in assay [2] it was 1.13 fold enrichment (6-mer frequency, TF over GST control); in assay [3] it was 1.12 fold enrichment (6-mer frequency, TF over GST control); in assay [4], 1.09 fold enrichment (6-mer frequency, TF over GST control); in assay [5], 1.16 fold enrichment (6-mer frequency, TF over GST control); in assay [6], 1.06 fold enrichment (6-mer frequency, TF over GST control). Besides, the binding signal is 1.03 fold enrichment (6-mer frequency, TF over GST control) in assay [7] and 1.06 fold enrichment (6-mer frequency, TF over GST control) in assay [8].

TAGGGT: the binding signal in assay [1] is 1.15 fold enrichment (6-mer frequency, TF over GST control); in assay [2], 1.03 fold enrichment (6-mer frequency, TF over GST control); in assay [3], 1.02 fold enrichment (6-mer frequency, TF over GST control); in assay [4] it was 1.12 fold enrichment (6-mer frequency, TF over GST control); in assay [5] it was 1.11 fold enrichment (6-mer frequency, TF over GST control); in assay [6], 1.06 fold enrichment (6-mer frequency, TF over GST control). For the same sequence, the binding signal in assay [8] is 1.04 fold enrichment (6-mer frequency, TF over GST control).

On to TCGACG, for which the binding signal was 1.02 fold enrichment (6-mer frequency, TF over GST control) in assay [1]; 1 fold enrichment (6-mer frequency, TF over GST control) in assay [2]; 1.07 fold enrichment (6-mer frequency, TF over GST control) in assay [3]; 1.05 fold enrichment (6-mer frequency, TF over GST control) in assay [4]; 1.05 fold enrichment (6-mer frequency, TF over GST control) in assay [5]; 1.01 fold enrichment (6-mer frequency, TF over GST control) in assay [6]. For the same sequence, the binding signal in assay [8] is 1.07 fold enrichment (6-mer frequency, TF over GST control).

Turning to CTGACG, the binding signal in assay [1] was 1.17 fold enrichment (6-mer frequency, TF over GST control); in assay [2] it was 1.03 fold enrichment (6-mer frequency, TF over GST control); in assay [3], 1.2 fold enrichment (6-mer frequency, TF over GST control); in assay [4], 1 fold enrichment (6-mer frequency, TF over GST control); in assay [5] it was 1.07 fold enrichment (6-mer frequency, TF over GST control); in assay [6], 1.09 fold enrichment (6-mer frequency, TF over GST control). Also, the binding signal in assay [7] is 1.06 fold enrichment (6-mer frequency, TF over GST control); in assay [8] it was 1.16 fold enrichment (6-mer frequency, TF over GST control).

Turning to AACGTC, the binding signal in assay [1] is 1.01 fold enrichment (6-mer frequency, TF over GST control); in assay [2], 1.03 fold enrichment (6-mer frequency, TF over GST control); in assay [3] it was 1.14 fold enrichment (6-mer frequency, TF over GST control); in assay [4], 1.11 fold enrichment (6-mer frequency, TF over GST control); in assay [5], 1.11 fold enrichment (6-mer frequency, TF over GST control); in assay [6], 1.1 fold enrichment (6-mer frequency, TF over GST control). For the same sequence, the binding signal is 1.07 fold enrichment (6-mer frequency, TF over GST control) in assay [7] and 1.05 fold enrichment (6-mer frequency, TF over GST control) in assay [8].

Regarding CAAATC, the binding signal in assay [1] is 1.12 fold enrichment (6-mer frequency, TF over GST control); in assay [2], 1.1 fold enrichment (6-mer frequency, TF over GST control); in assay [3], 1.09 fold enrichment (6-mer frequency, TF over GST control); in assay [4], 1.26 fold enrichment (6-mer frequency, TF over GST control); in assay [5], 1.13 fold enrichment (6-mer frequency, TF over GST control); in assay [6] it was 1.08 fold enrichment (6-mer frequency, TF over GST control). The binding signal in assay [8] was 1.05 fold enrichment (6-mer frequency, TF over GST control).

Regarding GGAACA, the binding signal in assay [1] was 1.01 fold enrichment (6-mer frequency, TF over GST control); in assay [2] it was 1.07 fold enrichment (6-mer frequency, TF over GST control); in assay [3], 1.08 fold enrichment (6-mer frequency, TF over GST control); in assay [4] it was 1.15 fold enrichment (6-mer frequency, TF over GST control); in assay [5] it was 1.03 fold enrichment (6-mer frequency, TF over GST control); in assay [6] it was 1.28 fold enrichment (6-mer frequency, TF over GST control). For the same sequence, the binding signal is 1.14 fold enrichment (6-mer frequency, TF over GST control) in assay [7] and 1.02 fold enrichment (6-mer frequency, TF over GST control) in assay [8].

In the case of TGTCTG, the binding signal is 1.09 fold enrichment (6-mer frequency, TF over GST control) in assay [1]; 1.05 fold enrichment (6-mer frequency, TF over GST control) in assay [2]; 1.09 fold enrichment (6-mer frequency, TF over GST control) in assay [3]; 1.15 fold enrichment (6-mer frequency, TF over GST control) in assay [4]; 1.02 fold enrichment (6-mer frequency, TF over GST control) in assay [5]; 1.15 fold enrichment (6-mer frequency, TF over GST control) in assay [6]. Further, the binding signal in assay [8] is 1.12 fold enrichment (6-mer frequency, TF over GST control).
